We go through eight sequences from paper PMC7862700, “An all-to-all approach to the identification of sequence-specific readers for epigenetic DNA modifications on cytosine”.

Holding throughout (experiment): DAPPL (digital affinity profiling via proximity ligation, sequencing); 10 mM Tris-HCl pH 7.5, 50 mM NaCl, 1 mM DTT, 4% glycerol, room temperature, 30 min; GST-TFs on glutathione beads, 16-mer random dsDNA library, 0.1% formaldehyde crosslink after washing; high values mean tight binding
Common to all, as to settings: protein: recombinant; tags: N-terminal GST; dsDNA, one strand shown

The target of one experiment is T1, FLI1 (Homo sapiens, UniProt Q01543 1-452).
T1 sequence: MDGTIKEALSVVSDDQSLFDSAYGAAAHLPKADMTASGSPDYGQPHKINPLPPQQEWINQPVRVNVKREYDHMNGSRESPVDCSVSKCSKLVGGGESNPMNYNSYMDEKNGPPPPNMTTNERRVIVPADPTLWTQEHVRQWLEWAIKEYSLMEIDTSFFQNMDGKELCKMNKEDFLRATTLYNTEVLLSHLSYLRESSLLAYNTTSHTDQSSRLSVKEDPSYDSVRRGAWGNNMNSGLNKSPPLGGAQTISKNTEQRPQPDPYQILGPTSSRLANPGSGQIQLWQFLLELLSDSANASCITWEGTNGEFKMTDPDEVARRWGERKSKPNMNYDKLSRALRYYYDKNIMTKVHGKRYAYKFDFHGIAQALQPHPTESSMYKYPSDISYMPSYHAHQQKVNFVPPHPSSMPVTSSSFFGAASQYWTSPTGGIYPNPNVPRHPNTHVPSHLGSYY
In outline:
(§1)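 Human transcription factors fused to GST were expressed in yeast, captured on glutathione beads, given DNA barcodes and pooled with a GST-only negative control. Pools were incubated with 200 nmole of a 16-mer random double-stranded DNA library in Tris/NaCl/DTT/glycerol buffer at room temperature for 30 min. They were then washed, crosslinked with 0.1% formaldehyde, proximity-ligated (BsaI/T4 ligase, 1 h, 37 °C), PCR-amplified and sequenced on an Illumina NextSeq500. Binding signal is each 6-mer's read frequency for a factor divided by its frequency for the GST control.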

The target in the next experiment is T2, ELK1 (Homo sapiens, UniProt P19419 1-428).
T2 sequence: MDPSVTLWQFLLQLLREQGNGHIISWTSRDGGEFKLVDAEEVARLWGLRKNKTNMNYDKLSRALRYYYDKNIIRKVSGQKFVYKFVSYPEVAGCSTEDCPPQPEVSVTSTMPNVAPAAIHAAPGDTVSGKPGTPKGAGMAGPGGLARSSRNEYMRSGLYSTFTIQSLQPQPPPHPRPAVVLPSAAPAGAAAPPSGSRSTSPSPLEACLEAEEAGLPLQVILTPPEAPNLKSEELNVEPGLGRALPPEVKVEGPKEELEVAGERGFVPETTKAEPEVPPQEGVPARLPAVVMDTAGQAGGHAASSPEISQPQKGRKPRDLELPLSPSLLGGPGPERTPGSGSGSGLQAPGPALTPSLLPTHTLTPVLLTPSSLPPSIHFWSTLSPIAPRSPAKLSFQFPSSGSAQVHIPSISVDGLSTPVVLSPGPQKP
The gist of the method:
as §1

A further experiment addresses T3, GABPA (Homo sapiens, UniProt Q06546 1-454).
T3 sequence: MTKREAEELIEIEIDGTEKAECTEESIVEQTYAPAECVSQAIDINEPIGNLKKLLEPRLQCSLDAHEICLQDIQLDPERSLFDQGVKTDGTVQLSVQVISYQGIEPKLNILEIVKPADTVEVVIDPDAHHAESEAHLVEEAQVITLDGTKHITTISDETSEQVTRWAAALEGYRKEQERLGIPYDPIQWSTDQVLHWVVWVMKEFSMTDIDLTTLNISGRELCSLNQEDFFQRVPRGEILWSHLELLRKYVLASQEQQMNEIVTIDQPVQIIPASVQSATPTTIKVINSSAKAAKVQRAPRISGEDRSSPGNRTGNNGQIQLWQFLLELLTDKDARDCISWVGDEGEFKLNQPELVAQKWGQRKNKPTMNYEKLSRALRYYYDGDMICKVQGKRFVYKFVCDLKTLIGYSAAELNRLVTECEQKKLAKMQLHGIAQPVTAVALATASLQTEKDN
The gist of the method: as §1

For another experiment, the target named is T4, ERG (Homo sapiens, UniProt P11308 1-479).
T4 sequence: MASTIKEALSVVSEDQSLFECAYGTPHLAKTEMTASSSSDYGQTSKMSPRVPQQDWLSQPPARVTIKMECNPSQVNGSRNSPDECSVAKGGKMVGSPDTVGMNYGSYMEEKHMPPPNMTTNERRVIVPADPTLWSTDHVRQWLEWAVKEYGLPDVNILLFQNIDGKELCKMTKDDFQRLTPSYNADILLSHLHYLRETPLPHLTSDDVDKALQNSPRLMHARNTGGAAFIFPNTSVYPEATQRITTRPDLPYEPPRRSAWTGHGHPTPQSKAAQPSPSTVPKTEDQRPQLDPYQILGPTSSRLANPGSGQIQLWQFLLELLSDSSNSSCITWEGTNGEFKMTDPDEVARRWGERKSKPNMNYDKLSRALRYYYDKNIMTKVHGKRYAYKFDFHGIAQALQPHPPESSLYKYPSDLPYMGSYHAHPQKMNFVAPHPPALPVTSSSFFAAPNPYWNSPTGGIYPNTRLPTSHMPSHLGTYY
In outline:
as §1

A further experiment has as its target ELF1 (Homo sapiens, UniProt P32519 1-619). In outline: as §1
The target of a further experiment is T5, EHF (Homo sapiens, UniProt Q9NZC4 1-300).
T5 sequence: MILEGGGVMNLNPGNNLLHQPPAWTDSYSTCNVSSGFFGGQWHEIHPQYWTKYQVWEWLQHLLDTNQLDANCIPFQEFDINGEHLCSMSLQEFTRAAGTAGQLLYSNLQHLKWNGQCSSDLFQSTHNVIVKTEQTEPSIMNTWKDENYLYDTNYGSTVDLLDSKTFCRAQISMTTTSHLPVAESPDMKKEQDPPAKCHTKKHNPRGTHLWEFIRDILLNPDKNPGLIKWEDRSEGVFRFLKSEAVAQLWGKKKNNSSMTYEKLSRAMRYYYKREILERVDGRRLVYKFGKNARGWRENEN
In outline: as §1

Another experiment deals with SPI1 (Homo sapiens, UniProt P17947 1-270). In outline:
as §1

In another experiment the target is SPIB (Homo sapiens, UniProt Q01892 1-262). In outline:
as §1

For a further experiment, the target named is T6, ELK3 (Homo sapiens, UniProt P41970 1-407).
T6 sequence: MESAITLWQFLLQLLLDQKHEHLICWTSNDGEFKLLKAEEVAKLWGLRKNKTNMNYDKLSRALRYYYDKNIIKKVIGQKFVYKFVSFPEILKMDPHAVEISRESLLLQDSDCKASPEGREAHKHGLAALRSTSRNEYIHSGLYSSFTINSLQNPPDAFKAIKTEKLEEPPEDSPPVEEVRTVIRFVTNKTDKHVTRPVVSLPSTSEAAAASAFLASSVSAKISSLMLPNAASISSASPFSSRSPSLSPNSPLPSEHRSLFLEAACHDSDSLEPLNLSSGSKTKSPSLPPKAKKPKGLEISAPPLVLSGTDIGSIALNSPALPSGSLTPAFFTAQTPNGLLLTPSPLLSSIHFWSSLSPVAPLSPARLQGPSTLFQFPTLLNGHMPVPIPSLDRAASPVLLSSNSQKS
The gist of the method: as §1

Sequence of ELF1 (P32519 whole entry): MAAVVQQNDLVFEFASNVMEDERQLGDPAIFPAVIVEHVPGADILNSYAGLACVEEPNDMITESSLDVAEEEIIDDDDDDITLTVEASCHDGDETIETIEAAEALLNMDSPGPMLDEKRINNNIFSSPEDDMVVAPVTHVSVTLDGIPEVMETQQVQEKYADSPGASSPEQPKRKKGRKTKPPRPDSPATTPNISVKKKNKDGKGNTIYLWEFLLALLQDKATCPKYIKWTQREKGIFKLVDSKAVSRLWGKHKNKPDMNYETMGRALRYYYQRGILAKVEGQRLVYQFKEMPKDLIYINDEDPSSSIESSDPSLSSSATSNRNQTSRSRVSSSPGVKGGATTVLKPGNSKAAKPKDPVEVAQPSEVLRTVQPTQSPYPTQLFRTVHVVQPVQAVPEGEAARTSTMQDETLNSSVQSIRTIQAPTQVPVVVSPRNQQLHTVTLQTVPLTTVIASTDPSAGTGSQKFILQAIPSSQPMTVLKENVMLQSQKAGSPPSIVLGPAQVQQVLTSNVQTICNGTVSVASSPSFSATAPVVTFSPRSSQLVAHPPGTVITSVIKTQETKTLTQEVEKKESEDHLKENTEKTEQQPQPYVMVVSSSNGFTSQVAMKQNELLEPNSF
Sequence of SPIB (Q01892 whole entry): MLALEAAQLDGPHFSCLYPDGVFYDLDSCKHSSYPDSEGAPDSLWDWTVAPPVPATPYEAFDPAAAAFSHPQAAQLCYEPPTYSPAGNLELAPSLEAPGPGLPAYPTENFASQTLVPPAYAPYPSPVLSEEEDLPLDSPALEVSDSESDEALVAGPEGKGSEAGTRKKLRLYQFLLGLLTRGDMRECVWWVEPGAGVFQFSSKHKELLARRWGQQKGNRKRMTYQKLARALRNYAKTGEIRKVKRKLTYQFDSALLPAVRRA

Consider CTCACT, for which the binding signal was 1.61 fold enrichment (6-mer frequency, TF over GST control) in the experiment with FLI1; 1.76 fold enrichment (6-mer frequency, TF over GST control) with ELK1; 1.59 fold enrichment (6-mer frequency, TF over GST control) with GABPA; 1.57 fold enrichment (6-mer frequency, TF over GST control) with ERG; 1.49 fold enrichment (6-mer frequency, TF over GST control) with ELF1; 1.56 fold enrichment (6-mer frequency, TF over GST control) with EHF. Further, the binding signal with SPI1 is 1.68 fold enrichment (6-mer frequency, TF over GST control); in the experiment with SPIB it was 1.66 fold enrichment (6-mer frequency, TF over GST control); with ELK3, 1.5 fold enrichment (6-mer frequency, TF over GST control).

As for CTGGAC, the binding signal was 1.16 fold enrichment (6-mer frequency, TF over GST control) in the experiment with FLI1; 1.07 fold enrichment (6-mer frequency, TF over GST control) with ELK1; 1.17 fold enrichment (6-mer frequency, TF over GST control) in the experiment with GABPA; 1.13 fold enrichment (6-mer frequency, TF over GST control) with ERG; 1.12 fold enrichment (6-mer frequency, TF over GST control) in the experiment with ELF1; 1.13 fold enrichment (6-mer frequency, TF over GST control) with EHF. Moreover, the binding signal is 1.08 fold enrichment (6-mer frequency, TF over GST control) in the experiment with SPI1 and 1.05 fold enrichment (6-mer frequency, TF over GST control) in the experiment with SPIB.

Take GTCTTA: the binding signal is 1.1 fold enrichment (6-mer frequency, TF over GST control) in the experiment with FLI1; 1.14 fold enrichment (6-mer frequency, TF over GST control) with ELK1; 1.08 fold enrichment (6-mer frequency, TF over GST control) in the experiment with GABPA; 1.06 fold enrichment (6-mer frequency, TF over GST control) with ERG; 1.11 fold enrichment (6-mer frequency, TF over GST control) with ELF1; 1.08 fold enrichment (6-mer frequency, TF over GST control) in the experiment with EHF. In addition, the binding signal in the experiment with SPI1 was 1.14 fold enrichment (6-mer frequency, TF over GST control); with SPIB, 1.14 fold enrichment (6-mer frequency, TF over GST control); in the experiment with ELK3, 1.06 fold enrichment (6-mer frequency, TF over GST control).

With CCGAAA, the binding signal was 1.25 fold enrichment (6-mer frequency, TF over GST control) with FLI1; 1.23 fold enrichment (6-mer frequency, TF over GST control) with ELK1; 1.33 fold enrichment (6-mer frequency, TF over GST control) with GABPA; 1.2 fold enrichment (6-mer frequency, TF over GST control) with ERG; 1.25 fold enrichment (6-mer frequency, TF over GST control) with ELF1; 1.22 fold enrichment (6-mer frequency, TF over GST control) in the experiment with EHF. Besides, the binding signal in the experiment with SPI1 was 1.21 fold enrichment (6-mer frequency, TF over GST control); in the experiment with SPIB, 1.26 fold enrichment (6-mer frequency, TF over GST control).

With TCACTA, the binding signal with FLI1 was 1.21 fold enrichment (6-mer frequency, TF over GST control); with ELK1, 1.22 fold enrichment (6-mer frequency, TF over GST control); in the experiment with GABPA, 1.17 fold enrichment (6-mer frequency, TF over GST control); with ERG, 1.17 fold enrichment (6-mer frequency, TF over GST control); in the experiment with ELF1, 1.21 fold enrichment (6-mer frequency, TF over GST control); in the experiment with EHF, 1.17 fold enrichment (6-mer frequency, TF over GST control). For the same sequence, the binding signal with SPI1 is 1.23 fold enrichment (6-mer frequency, TF over GST control); with SPIB, 1.25 fold enrichment (6-mer frequency, TF over GST control).

For the sequence CCTACA, the binding signal with FLI1 is 1.35 fold enrichment (6-mer frequency, TF over GST control); with ELK1 it was 1.26 fold enrichment (6-mer frequency, TF over GST control); with GABPA it was 1.33 fold enrichment (6-mer frequency, TF over GST control); with ERG, 1.21 fold enrichment (6-mer frequency, TF over GST control); with ELF1, 1.19 fold enrichment (6-mer frequency, TF over GST control); in the experiment with EHF, 1.18 fold enrichment (6-mer frequency, TF over GST control). Further, the binding signal in the experiment with SPI1 was 1.16 fold enrichment (6-mer frequency, TF over GST control); with SPIB, 1.17 fold enrichment (6-mer frequency, TF over GST control); with ELK3, 1.19 fold enrichment (6-mer frequency, TF over GST control).

On to TGACGA, for which the binding signal was 1.06 fold enrichment (6-mer frequency, TF over GST control) with FLI1; 1.12 fold enrichment (6-mer frequency, TF over GST control) in the experiment with ELK1; 1.21 fold enrichment (6-mer frequency, TF over GST control) in the experiment with GABPA; 1.07 fold enrichment (6-mer frequency, TF over GST control) with ERG; 1.14 fold enrichment (6-mer frequency, TF over GST control) in the experiment with ELF1; 1.04 fold enrichment (6-mer frequency, TF over GST control) with EHF. In addition, the binding signal was 1.03 fold enrichment (6-mer frequency, TF over GST control) with SPI1 and 1.17 fold enrichment (6-mer frequency, TF over GST control) with SPIB.

For the sequence GCTCTG, the binding signal is 1.18 fold enrichment (6-mer frequency, TF over GST control) in the experiment with FLI1; 1.26 fold enrichment (6-mer frequency, TF over GST control) with ELK1; 1.03 fold enrichment (6-mer frequency, TF over GST control) in the experiment with GABPA; 1.01 fold enrichment (6-mer frequency, TF over GST control) in the experiment with ERG; 1.08 fold enrichment (6-mer frequency, TF over GST control) with ELF1; 1.15 fold enrichment (6-mer frequency, TF over GST control) with EHF. For the same sequence, the binding signal is 1.11 fold enrichment (6-mer frequency, TF over GST control) with SPI1 and 1.1 fold enrichment (6-mer frequency, TF over GST control) with SPIB.
